Several values for one entry are separate records, joined by “and”; a condition that tells them apart may be missing. Equal entries are not always repeated. A structure can be active in one record and inactive in another. Activity calls are given as the source filed them. Rule for the calls: active = hit-call score of the fitted dose curve at least 0.9, where 1 is the maximum; inactive = score below 0.9.
Key:
[1] = read-out: Interleukin-1 alpha (IL1a), IL1A (gene 3552); assay: BSK_KF3CT_IL1a: BioMAP Diversity Plus: KF3CT Assay for Interleukin-1 alpha (IL1a) Biomarker Activity (AID 2283070); conditions: primary human keratinocytes with fibroblasts; actives raise or lower the signal
How it was run: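 Primary human keratinocyte plus foreskin fibroblast co-culture, dosed and measured at 24 h in 96-well plates. IL-1a level quantified by ELISA; bidirectional fit relative to DMSO.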

[2] = read-out: TIMP metallopeptidase inhibitor 2 (TIMP2), TIMP2 (gene 7077); assay: BSK_KF3CT_TIMP2: BioMAP Diversity Plus: KF3CT Assay for TIMP metallopeptidase inhibitor 2 (TIMP2) Biomarker Activity (AID 2283071); conditions: primary human keratinocytes with fibroblasts; actives raise or lower the signal
How it was run: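 Keratinocyte–fibroblast co-culture, 24 h exposure; TIMP-2 ELISA, DMSO-normalised bidirectional fit. Parallel SRB (0.1%, TCA-fixed, 560 nm) total-protein staining gauges cytotoxicity.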

[3] = read-out: C-C motif chemokine 2 (Homo sapiens) (UniProt P13500); assay: BSK_KF3CT_MCP1: BioMAP Diversity Plus: KF3CT Assay for Monocyte Chemoattractant Protein 1 (MCP1/CCL2) Biomarker Activity (AID 2283073); conditions: primary human keratinocytes with fibroblasts; actives raise or lower the signal
How it was run: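 Keratinocytes and foreskin fibroblasts were co-cultured, dosed with chemical, and sampled 24 h later. MCP-1 was quantified by ELISA, and the endpoint was analyzed with bidirectional fitting using DMSO as negative control.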

[4] = read-out: Matrix Metallopeptidase 9 (MMP9), MMP9 (gene 4318); assay: BSK_KF3CT_MMP9: BioMAP Diversity Plus: KF3CT Assay for Matrix Metallopeptidase 9 (MMP9) Biomarker Activity (AID 2283074); conditions: primary human keratinocytes with fibroblasts; actives raise or lower the signal;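 for AC50: MMP9 protein level quantified by ELISA in the co-culture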
How it was run: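 Human keratinocyte and foreskin fibroblast co-culture exposed to chemicals for 24 h; MMP9 biomarker measured by ELISA, bidirectional fitting relative to DMSO; cytotoxicity tracked by SRB total protein staining in parallel cultures.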

[5] = read-out: urokinase plasminogen activator (uPA), PLAU (gene 5328); assay: BSK_KF3CT_uPA: BioMAP Diversity Plus: KF3CT Assay for urokinase plasminogen activator (uPA) Biomarker Activity (AID 2283075); conditions: primary human keratinocytes with fibroblasts; actives raise or lower the signal
How it was run: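 Primary human keratinocyte/foreskin fibroblast co-culture exposed to chemical; uPA measured by ELISA at 24 h. Bidirectional fit versus DMSO, with parallel SRB total-protein staining for cytotoxicity.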

[6] = read-out: E-selectin (Homo sapiens) (UniProt P16581); assay: BSK_LPS_Eselectin: BioMAP Diversity Plus: LPS Assay for Eselectin Biomarker Activity (AID 2283077); conditions: primary human HUVEC with PBMC; actives raise or lower the signal
How it was run: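 Signal of E-selectin, detected by ELISA, served as the endpoint; cells were umbilical vein endothelium with PBMC, read 24 h after treatment. DMSO defined baseline, and both increases and decreases were fitted.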

[7] = read-out: Interleukin-8 (IL8), CXCL8 (gene 3576); assay: BSK_LPS_IL8: BioMAP Diversity Plus: LPS Assay for Interleukin-8 (IL8) Biomarker Activity (AID 2283078); conditions: primary human HUVEC with PBMC; actives raise or lower the signal
How it was run: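 Endothelial cells and PBMC from human donors are co-cultured, treated with chemicals and LPS, then assayed for IL-8 by ELISA after 24 h. Parallel SRB staining (0.1% SRB after 10% TCA fixation, 560 nm) flags cytotoxicity.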

[8] = BSK_LPS_SRB: Viability Assessment in the BioMAP Diversity Plus: LPS Assay (AID 2283079); conditions: primary human HUVEC with PBMC;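 note: total protein by sulforhodamine B absorbance as a cytotoxicity measure; measured one day after compound addition; fitted in both directions against DMSO so loss or gain of signal counts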
How it was run: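 Overt cytotoxicity was gauged by sulforhodamine B total-protein staining in a primary human vascular endothelial and mononuclear cell co-culture 24 h post-dosing. Activity was fitted in both directions relative to DMSO.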

[9] = read-out: Transforming growth factor beta 1 (TGFb1), TGFB1 (gene 7040); assay: BSK_KF3CT_TGFb1: BioMAP Diversity Plus: KF3CT Assay for Transforming growth factor beta 1 (TGFb1) Biomarker Activity (AID 2283072); conditions: primary human keratinocytes with fibroblasts; actives raise or lower the signal
How it was run: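 Signal changes in either direction, relative to DMSO, define activity here. TGF-b1 is read by ELISA from a human keratinocyte-fibroblast co-culture 24 h post-dose.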

CD40, CD40 (gene 958) = assay: BSK_LPS_CD40: BioMAP Diversity Plus: LPS Assay for CD40 Biomarker Activity (AID 2283076); conditions: primary human HUVEC with PBMC; actives raise or lower the signal
How it was run: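 CD40 signal, measured by ELISA, is fitted in both directions relative to DMSO vehicle. The system is an LPS-driven human vascular primary co-culture of endothelial cells and PBMC, sampled 24 h after compound addition.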

Chain of E-selectin (Homo sapiens) (P16581 whole entry, looked up): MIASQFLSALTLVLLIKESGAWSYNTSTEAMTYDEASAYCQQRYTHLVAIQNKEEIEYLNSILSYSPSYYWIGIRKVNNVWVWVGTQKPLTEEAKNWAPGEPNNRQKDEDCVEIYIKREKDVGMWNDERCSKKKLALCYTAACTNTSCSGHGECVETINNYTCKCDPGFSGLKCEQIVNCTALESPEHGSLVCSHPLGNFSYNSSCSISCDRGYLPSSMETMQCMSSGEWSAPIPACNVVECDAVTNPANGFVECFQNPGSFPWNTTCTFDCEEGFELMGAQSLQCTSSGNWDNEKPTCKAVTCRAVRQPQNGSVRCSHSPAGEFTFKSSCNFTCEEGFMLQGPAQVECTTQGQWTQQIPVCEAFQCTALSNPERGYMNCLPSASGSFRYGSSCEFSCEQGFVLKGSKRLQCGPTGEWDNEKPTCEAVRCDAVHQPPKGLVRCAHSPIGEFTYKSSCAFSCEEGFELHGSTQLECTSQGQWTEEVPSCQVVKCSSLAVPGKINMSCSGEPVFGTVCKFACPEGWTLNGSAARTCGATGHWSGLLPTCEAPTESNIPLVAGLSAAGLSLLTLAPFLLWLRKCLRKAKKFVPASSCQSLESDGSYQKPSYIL

C=CC(=O)OCCC(F)(F)C(F)(F)C(F)(F)C(F)(F)F
outcome [1]: inactive | outcome [2]: inactive | outcome [3]: inactive | outcome [4]: inactive | outcome [5]: inactive | outcome [6]: inactive | outcome [7]: inactive | outcome [8]: inactive

Cc1cc(C)c(O)c(C(C)(C)C)c1
AC50 [1]: 31.1 µM (active) | AC50 [2]: 28.8 µM (active) | AC50 [9]: 30.8 µM (active) | AC50 [3]: 32.8 µM (active) | AC50 [4]: 30.2 µM (active) | AC50 [5]: 30.9 µM (active) | AC50 [6]: 32.1 µM (active) | outcome [7]: inactive | AC50 [8]: 36.3 µM (active)

Cc1ccc(O)c(-n2nc3ccccc3n2)c1
outcome [1]: inactive | outcome [2]: inactive | outcome [9]: inactive | outcome [3]: inactive | outcome [4]: inactive | outcome [5]: inactive | outcome [6]: inactive | outcome [7]: inactive | outcome [8]: inactive

NCC(F)(F)C(F)(F)C(F)(F)C(F)(F)C(F)(F)C(F)(F)C(F)(F)C(F)(F)F
outcome [1]: inactive | outcome [2]: inactive | outcome [3]: inactive | outcome [4]: inactive | outcome [5]: inactive | outcome (CD40, CD40 (gene 958)): inactive | outcome [6]: inactive | outcome [7]: inactive | outcome [8]: inactive

O=S(=O)(Cl)C(F)(F)C(F)(F)C(F)(F)C(F)(F)C(F)(F)C(F)(F)C(F)(F)C(F)(F)F
outcome [1]: inactive | outcome [2]: inactive | outcome [3]: inactive | AC50 [4]: 30 µM (active) and 51.1 µM (active) | outcome [5]: inactive | outcome (CD40, CD40 (gene 958)): inactive | outcome [6]: inactive | AC50 [7]: 30 µM (active) | outcome [8]: inactive

O=C(O)C(F)(F)C(F)(F)C(F)(F)OC(F)(C(F)(F)F)C(F)(F)F
outcome [1]: inactive | outcome [2]: inactive | outcome [3]: inactive | AC50 [4]: 24.7 µM (active) | outcome [4]: inactive | outcome [5]: inactive | outcome (CD40, CD40 (gene 958)): inactive | outcome [6]: inactive | AC50 [7]: 7.64 µM (active) and 9.75 µM (active) | outcome [8]: inactive

CC(C)(C)c1cc(CCC(=O)NCCCCCCNC(=O)CCc2cc(C(C)(C)C)c(O)c(C(C)(C)C)c2)cc(C(C)(C)C)c1O
outcome [2]: inactive | outcome [9]: inactive | outcome [3]: inactive | outcome [4]: inactive | outcome [5]: inactive | outcome (CD40, CD40 (gene 958)): inactive | outcome [6]: inactive | outcome [7]: inactive | outcome [8]: inactive

Cc1cnccn1
outcome [1]: inactive | outcome [2]: inactive | outcome [9]: inactive | outcome [3]: inactive | outcome [4]: inactive | outcome [5]: inactive | outcome [6]: inactive | outcome [7]: inactive | outcome [8]: inactive

Brc1nc2ccccc2s1
outcome [1]: inactive | outcome [2]: inactive | outcome [9]: inactive | outcome [3]: inactive | outcome [4]: inactive | outcome [5]: inactive | outcome (CD40, CD40 (gene 958)): inactive | outcome [6]: inactive | outcome [7]: inactive | outcome [8]: inactive

OCCCCC(F)(F)C(F)(F)C(F)(F)C(F)(F)F
outcome [1]: inactive | outcome [2]: inactive | outcome [3]: inactive | outcome [4]: inactive | outcome [5]: inactive | outcome [6]: inactive | outcome [7]: inactive | outcome [8]: inactive

OCC(O)CC(F)(F)C(F)(F)C(F)(F)C(F)(F)F (centres undefined)
outcome [1]: inactive | outcome [2]: inactive | outcome [3]: inactive | outcome [4]: inactive | outcome [5]: inactive | outcome (CD40, CD40 (gene 958)): inactive | outcome [6]: inactive | outcome [7]: inactive | outcome [8]: inactive

OCC(F)(F)C(F)(F)C(F)(F)C(F)(F)C(F)(F)C(F)(F)CO
outcome [1]: inactive | outcome [2]: inactive | outcome [3]: inactive | outcome [4]: inactive | outcome [5]: inactive | outcome [6]: inactive | outcome [7]: inactive | outcome [8]: inactive

O=C(O)CCC(F)(F)C(F)(F)C(F)(F)F
outcome [1]: inactive | outcome [2]: inactive | outcome [3]: inactive | outcome [4]: inactive | outcome [5]: inactive | outcome [6]: inactive | outcome [7]: inactive | outcome [8]: inactive

O=C(c1ccccc1)c1ccc(O)cc1O
outcome [2]: inactive | outcome [9]: inactive | outcome [3]: inactive | AC50 [4]: 26 µM (active) | outcome [5]: inactive | outcome (CD40, CD40 (gene 958)): inactive | outcome [6]: inactive | outcome [7]: inactive | outcome [8]: inactive

CC1=CC2C3C=CC(C3)C2C1C (centres undefined)
outcome [1]: inactive | outcome [2]: inactive | outcome [9]: inactive | outcome [3]: inactive | outcome [4]: inactive | outcome [5]: inactive | outcome (CD40, CD40 (gene 958)): inactive | outcome [6]: inactive | outcome [7]: inactive | outcome [8]: inactive
